Screens as filed in PubChem BioAssay.
AHR act: activates the human aryl hydrocarbon receptor; activation, % at 5 µM; AHR-responsive luciferase reporter cells, luminescence; 320,000 compounds, 2.5% hits; in the data active = activation above about 47%
Target sequence (P35869 whole entry, looked up): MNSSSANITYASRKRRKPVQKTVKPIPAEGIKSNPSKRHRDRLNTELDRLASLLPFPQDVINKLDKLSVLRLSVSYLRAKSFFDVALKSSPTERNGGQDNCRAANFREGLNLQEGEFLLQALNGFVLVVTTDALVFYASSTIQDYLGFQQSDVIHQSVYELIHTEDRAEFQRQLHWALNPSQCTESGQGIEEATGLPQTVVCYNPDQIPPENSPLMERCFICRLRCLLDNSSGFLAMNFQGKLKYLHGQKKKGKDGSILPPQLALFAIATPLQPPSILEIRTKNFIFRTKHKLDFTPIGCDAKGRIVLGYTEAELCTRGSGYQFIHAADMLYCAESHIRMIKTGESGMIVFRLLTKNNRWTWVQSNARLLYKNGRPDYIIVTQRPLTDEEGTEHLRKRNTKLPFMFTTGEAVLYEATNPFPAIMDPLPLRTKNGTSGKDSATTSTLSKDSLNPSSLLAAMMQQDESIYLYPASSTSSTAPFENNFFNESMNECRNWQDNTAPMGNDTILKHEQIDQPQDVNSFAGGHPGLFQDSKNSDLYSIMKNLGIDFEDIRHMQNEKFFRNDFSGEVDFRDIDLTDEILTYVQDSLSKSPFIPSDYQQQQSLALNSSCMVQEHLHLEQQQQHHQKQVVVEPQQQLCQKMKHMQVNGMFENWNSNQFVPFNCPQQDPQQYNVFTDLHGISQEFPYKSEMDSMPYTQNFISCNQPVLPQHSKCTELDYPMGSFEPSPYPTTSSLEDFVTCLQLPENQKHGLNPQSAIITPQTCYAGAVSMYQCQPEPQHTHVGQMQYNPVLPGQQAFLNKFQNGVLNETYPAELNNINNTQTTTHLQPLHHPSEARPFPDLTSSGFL
ALR inh: human ALR oxidase inhibition via reduced H2O2. 290,000 compounds, 3.8% hits. P55789. AID 485317. purified ALR, DTT oxidation, H2O2 HRP-luminol luminescence. inhibition, % (test concentration not listed);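 active = mean replicate inhibition above about 79%, with every replicate also reaching it, limit read from the data; inconclusive = only one of the two criteria met; inactive = mean below limit and not every replicate reaching it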
Mot1-301 SUMO: blocks SUMOylation pathway, rescuing yeast Mot1-301 growth; S. cerevisiae Mot1-301 growth rescue, ATP luminescence, 38.5C; percent above DMSO median, 100 means doubled; growth rescue, % at 18.8 µM; 320,000 compounds, 1% hits; AID 2716;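 active = every valid replicate shows activation above 250% relative to neutral control wells; inactive = the rest, any valid replicate at or below 250%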
Efflux pump mplx: inhibitors of Candida antifungal efflux pumps expressed in yeast. S. cerevisiae Candida pump triplex, Nile Red efflux. inhibition, % at 10 µM. 330,000 compounds, 0.44% hits;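 active = plate passing quality check with inhibition over a set limit, or well fluorescence over plate mean plus 4 SD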;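 note: Nile Red retained in pooled yeast measured as flow cytometry median fluorescence; higher means more Nile Red kept so more efflux inhibition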
VLA-4 inh: inhibition in a human VLA-4 binding assay | inhibition, % (about 7 µM as worked out from the volumes in the protocol) | P13612 | AID 2557 | VLA-4 expressing cells, ligand binding flow cytometry | 330,000 compounds, 0.2% hits; in the data active = inhibition above about 50%
Bfl-1 A1 inh: inhibitors of the anti-apoptotic protein A1, read as caspase activation | MEF A1-2A-BIM cells, Caspase-Glo 3/7 luminescence, 3 h; percent of clofoctol response, vehicle zero | caspase activation, % (concentration not given with the values) | 330,000 compounds, 0.066% hits;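 active = over half of replicate activation scores above 10%, or exactly half above 10 with the replicate mean above 10; inconclusive = replicate mean below 10 yet half the replicates above 10; inactive = over half of replicates below 10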
Hits are given with their value; i = inactive; ? = inconclusive; nt = no result shown. The list is not random: actives were taken first. Their share in the collection is about 7.2%.

SMILES | AHR act | ALR inh | Mot1-301 SUMO | Efflux pump mplx | VLA-4 inh | Bfl-1 A1 inh
CCCCn1c(N)c(N(CCOC)C(=O)c2c(C)noc2C)c(=O)[nH]c1=O | i | nt | i | i | i | i
CCOC(=O)n1n[n+]([O-])c2ccccc21 | i | i | i | i | i | i
CCn1c2ccccc2c2cc(NC(=O)CSc3nnc(-c4cccc(F)c4)o3)ccc21 | 59.0 | i | i | i | i | i
O=C1NCCCC1C(=O)N/N=C/c1ccccc1 (centres undefined) | i | i | i | i | i | i
CC(C)c1ccc(NC2CCCN(C(=O)CCc3cn[nH]c3)C2)cc1 (centres undefined) | nt | 98 | i | i | i | i
COc1cccc(C(=O)NC(=S)Nc2ccccc2N2CCCC2)c1 | 49 | i | i | i | i | i
O=C(CSc1nccc2ccccc12)N1CCN(c2ccccn2)CC1 | i | 98 | i | i | i | i
C[c-]1[c-](C)[c-](C)[c-](C)[c-]1C.[Fe].c1cc2nccc(N3CCCC3)[c-]2c1 (centres undefined) | i | 94 | i | i | i | i
COC(=O)N=Nc1c(O)[nH]c2ccc(Br)cc12 | 70 | i | i | i | i | i
CCOc1ccccc1NC(=O)c1oc2ccccc2c1NC(=O)C1CC1 | i | i | i | i | i | i
CC(=O)Nc1ccc(Nc2nnc(-c3ccc(O)cc3)c3ccccc23)cc1 | i | 84.1 | i | i | i | i
CN1C(N)=NC(=O)/C1=C/c1ccc(OC(F)(F)F)cc1 | i | i | i | i | i | i
Cc1ccc(C2C(C#N)=C(N)Oc3cc(N)ccc32)cc1 (centres undefined) | i | 96 | i | i | i | i
Cc1noc(C)c1CSc1nc2ccccc2[nH]1 | i | 99.3 | i | i | i | i
O=C(CSc1nnc(-c2ccc(O)cc2)n1Cc1ccco1)c1ccccc1 | i | 94 | i | i | i | i
O=C(N/N=C/c1c[nH]c2ccccc12)c1sc2ccccc2c1Cl | 50 | i | i | i | i | i
COc1cc(/C=N/Nc2ccc(Cl)c(C(=O)O)c2)ccc1OC(=O)c1ccccc1F | i | 98.9 | i | i | i | i
CCC(C)NC(=O)c1cc2c(=O)n3cccc(C)c3nc2s1 (centres undefined) | 65 | i | i | i | i | i
COc1ccc2oc(C(=O)c3ccccc3)c(N)c2c1 | i | i | i | i | i | i
CCCc1ccc(OCc2ccc(C(=O)NN)o2)c(OC)c1 | 55.6 | nt | i | i | i | i
O=C(CCCN1CCN(c2ccccn2)CC1)c1ccc(F)cc1 | i | i | 351 | i | i | i
O=C(CCCC1=NS(=O)(=O)c2ccccc2N1)N1CCN(c2ccc(Cl)cc2)CC1 | i | 96 | i | i | i | i
Nc1nccc(-c2ccc(-n3cnc4ccccc43)cc2)n1 | 48 | i | i | i | i | i
Cc1ccc(S(=O)(=O)/N=C2/NC(=O)/C(=C\c3ccco3)S2)cc1 | i | i | i | i | i | i
Cc1cc(Cl)ccc1OCCCC(=O)NO | i | 99 | i | i | i | i
SMILES | AHR act | ALR inh | Mot1-301 SUMO | Efflux pump mplx | VLA-4 inh | Bfl-1 A1 inh
COc1ccc(C(=O)CC(=O)C(=O)Nc2ccccc2Cl)cc1 | i | i | i | i | i | i
C[C@@H]1O[C@@H](O[C@H]2[C@H](O)[C@@H](O)[C@H](Oc3c(-c4ccc(O)cc4)oc4cc(O)cc(O)c4c3=O)O[C@@H]2CO)[C@H](O)[C@H](O)[C@H]1O | i | i | i | i | i | i
Clc1ccc(Cn2ccc(-c3ccc4c(c3)OCO4)n2)cc1Cl | 51.0 | nt | i | i | i | i
COc1ccc(C(=O)c2ccc(N3CCOCC3)c([N+](=O)[O-])c2)cc1 | i | i | i | i | i | i
O=C(CN1CCN(c2ccccc2)CC1)NC(=O)NCc1ccccc1 | i | nt | i | i | i | i
Cc1ccc(-c2cc(-c3ccccc3)nc(NN)n2)cc1 | 66.4 | i | i | i | i | i
CSc1cccc(N2CC(C(=O)NCCC3=CCCCC3)CC2=O)c1 (centres undefined) | i | i | i | i | i | i
COc1ccc(N(Cc2ccccc2)S(=O)(=O)c2cccc(C(=O)Nc3ccccn3)c2)cc1 | i | i | i | i | i | i
O=C(NC1CCCC1)c1ccc(CSc2nc3ccncc3n2Cc2ccc(F)cc2)cc1 | i | 99 | i | i | i | i
CC(C)c1c(C(=O)N/N=C/C=C/c2ccccc2)nnn1-c1nonc1N | i | i | i | i | i | i
Cc1cc(O)ccc1Nc1nc(-c2cccs2)cs1 | i | 88 | i | i | i | i
COc1ccc(CNC(=O)CN(Cc2ccco2)C(=O)CNS(=O)(=O)c2ccc(F)cc2)cc1 | i | i | i | i | i | i
COc1ccc(CCN2CC(C(=O)NCc3c(C)n[nH]c3C)CCC2=O)cc1 (centres undefined) | i | i | i | i | i | i
CCOC(=O)C1=C(C)OC(N)=C(C#N)C1c1cccc(C)c1 (centres undefined) | i | i | i | i | i | i
CCN1CCN(c2ccc(N=Cc3ccc(O)cc3O)cc2)CC1 | i | 98.8 | nt | i | i | i
NC(=O)c1cc([N+](=O)[O-])ccc1NCCc1ccccc1 | nt | i | i | i | i | i
CC(=O)c1[nH]c(C)c(C(=O)N2CCCC(Nc3cccc(F)c3)C2)c1C (centres undefined) | i | 75.3 | i | i | i | i
COc1cc(N/N=C/c2ccccc2O)ncn1 | i | i | i | i | i | i
CN1CCN(c2ccc(NC(=O)c3ccc(Cl)cc3)cn2)CC1 | i | 94 | i | i | i | i
Cn1ccnc1SCC(=O)Nc1ccc2c(c1)OCO2 | i | 90.4 | i | i | i | i
COc1cc(-c2nc3ccc(C)cn3c2NCc2ccccc2)ccc1-c1cccc(Cl)c1 | 73 | i | i | i | i | i
Cn1ccnc1SCC(=O)Nc1cc(S(=O)(=O)N2CCOCC2)ccc1Cl | i | 97.6 | i | i | i | i
COc1ccccc1-c1nnc(SCC(=O)c2ccc(C3CCCCC3)cc2)n1Cc1ccco1 | i | i | nt | i | i | i
COc1ccccc1/C=N/NC(=O)c1nnn(-c2nonc2N)c1-c1cccs1 | i | i | i | i | i | i
[O-]/[N+](=C/c1ccc(F)cc1)c1ccc(Cl)cc1 | 64 | i | i | i | i | i
SMILES | AHR act | ALR inh | Mot1-301 SUMO | Efflux pump mplx | VLA-4 inh | Bfl-1 A1 inh
O=C(CN1CCN(c2ccc(F)cc2)CC1)N(C1CCCC1)C1CCS(=O)(=O)C1 (centres undefined) | i | nt | i | i | i | i
CCN1CCCc2cc(CN(CCN3CCOCC3)C(=O)Nc3ccc(C)c(C)c3)ccc21 | i | 98.9 | i | i | i | i
O=C(O)c1cnc(-c2ccccc2)nc1Sc1ccccc1Cl | i | 98 | i | i | i | i
O=S1(=O)CCOC[C@H](c2ccccc2)N1Cc1cccc(Cl)c1 | i | i | i | i | i | i
Oc1ccc(NCc2cccs2)cc1 | i | 95.5 | i | i | i | i
O=C(Nc1ccccc1)Nc1ccc(Br)c(Cl)c1 | 67.2 | i | i | i | i | i
N#CC1=C(N)Oc2cc(N)ccc2C1C1CC=CCC1 (centres undefined) | i | 93 | i | i | i | i
COC(CN(C(=O)CCl)C(C(=O)NC1CCCCC1)c1ccccc1C)OC (centres undefined) | i | 77 | i | i | i | i
CCn1cc(C(=O)OC)c(=O)c2cc(S(=O)(=O)N(C)C3CCCCC3)ccc21 | i | i | i | i | i | i
Nc1c(-c2n[nH]c(=S)n2-c2ccc(Cl)cc2Cl)cnn1-c1ccccc1 | i | i | i | i | i | i
